# Source: PubChem BioAssay
# The full list was thinned out, with hits kept by preference.
# Tgondii IFNg: T. gondii growth inhibition under IFN-gamma. Toxoplasma gondii growth in IFN-gamma-treated host cells; stronger effect = lower value. activity change, negative = inhibition, % (concentration not given with the values). hit rate 3.8% among 69,000. AID 1259416; in the data active = activity change below about -70%, passing the limit was not always enough;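 note: host cells are HeLa cells infected with Toxoplasma gondii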
# An asterisk follows results filed as active; i = inactive; ! = not confirmed by another sample.
SMILES,Tgondii IFNg
Cc1nc(-c2ccccc2)nc2c1CCN(c1cnccn1)CC2,65.9
Cc1sc(NC(=O)CSc2nc3cc4c(cc3cc2C#N)OCCO4)c(C#N)c1C,198.0
O=C1CCCCC1CCS(=O)(=O)c1ccc(Cl)cc1 (configuration not stated),10.4
Cc1ccsc1C(=O)Nc1ccc2c(c1)CCC(=O)N2C,281.8
CCNS(=O)(=O)c1ccc(-c2oc3cc(S(=O)(=O)NCC)ccc3c2Cl)cc1,-78.1*
CC(C(=O)NCc1cccnc1-n1ccnc1)n1cncn1 (configuration not stated),4.9
CCNC(=O)[C@@H]1C[C@H](N)CN1C(=O)c1ccnc(OC)c1,8.6
O=C(CC(SC(=O)c1ccccc1)c1ccc(Cl)cc1)c1ccccc1 (configuration not stated),49.8
Cc1ccc(-c2ccc(C(=O)N3CCCC3)cn2)c(-n2cccn2)c1,-55.0
CCO[C@H]1COC[C@@H]1NC(=O)Cc1c(C)[nH]c2ccccc12,4.6
FC(F)(F)c1cccc(-c2ccc(-c3cccc(C(F)(F)F)c3)o2)c1,-10.5
CCCCCC(=O)O[C@]1(C(C)=O)CC[C@H]2[C@@H]3CCC4=CC(=O)CC[C@]4(C)[C@H]3CC[C@@]21C,-56.6
CC(=O)c1cc(CC(=O)NCc2cc(=O)[nH]c(C(C)(C)C)n2)cs1,2.1
CC(C)c1ncc(C(=O)N2CCC(CC(=O)O)CC2)cn1,3.8
COC(=O)C[C@@H]1CC[C@H]2[C@@H](COc3ccc(NS(=O)(=O)c4ccc(C)cc4)cc3C(=O)N2C)O1,3.7
CO[C@@H](CN(C)Cc1cc(F)ccc1F)[C@H](C)CN([C@H](C)CO)S(=O)(=O)c1ccc(C)cc1,-47.5
O=C(NC[C@@H]1[C@@H](c2ccccc2)[C@@H](CO)N1Cc1cccnc1)c1ccccn1,-8.6
COC(=O)[C@H]1[C@H](CO)[C@H]2Cn3c(ccc(/C=C/c4ccccc4)c3=O)[C@H]2N1CCC(F)(F)F,-8.0
CCN(CC)C(=O)CSc1nc(O)c(CCC(C)C)c(=O)[nH]1,1.1
CC1Oc2ccc(NCc3ccc(OCCO)cc3)cc2N(C)C1=O (configuration not stated),121.5
Cc1ccc(CS(=O)(=O)N2CCC3(CC(=O)N(c4cccc(C)c4)C3)C2)cc1 (configuration not stated),-12.8
COc1cc2c(cc1OC)CN(CC(=O)NC(C)c1cn(C)nc1C)CC2 (configuration not stated),1.8
Cc1cc(N2CCCN(Cc3ccc(-n4cccn4)cc3)CC2)ccn1,-9.7
CSc1ncnc2c1nnn2Cc1ccccc1Cl,-28.1
Cc1noc(C)c1NC(=O)Nc1ccc2c(c1)C(=O)N([C@@H](C)CO)C[C@H](C)[C@@H](CN(C)S(=O)(=O)c1ccc(F)cc1)O2,14.0
SMILES,Tgondii IFNg
NC(=O)c1cc2c(s1)CCN(Cc1cc3n(n1)CCCNC3)C2,-41.1
N#C/C(=C\c1ccc(O)c(O)c1)C(=O)NC1CCC(CC2CCC(NC(=O)/C(C#N)=C/c3ccc(O)c(O)c3)CC2)CC1 (configuration not stated),-79.9*
O=C(Nc1ccc(CN2CCOCC2)cc1)c1cc2ccccc2o1,i
O=C(Nc1ccc(Cl)cc1)c1c(O)c2cccnc2n(-c2cccc(F)c2)c1=O,-102.3*
O=C(c1cnccn1)N1CCO[C@H]2CCN(Cc3ccccc3F)C[C@H]21,1.2
COc1ccc(C(=O)N(Cc2ccccc2F)C2(C(=O)NCc3ccccc3)CCN(C(C)=O)CC2)cc1,-0.8
CN(C)C(=O)C[C@H]1CC[C@@H]2[C@@H](COc3ccc(NC(=O)C4CCCCC4)cc3C(=O)N2C)O1,8.3
C=CCNS(=O)(=O)c1cc2c3c(c1)CCC(=O)N3CCC2,112.1
Cc1ccc2c(c1C)-n1cccc1C1(CCN(S(=O)(=O)c3ccc(CC(C)C)cc3)CC1)N2,23.3
C#C[C@]1(O)CCC2C3CCc4cc(OC5CCCC5)ccc4C3CC[C@@]21C (some centres not stated),-6.0
CCNc1ncc(C(=O)N(Cc2ccc(SC)cc2)C2CC2)cn1,-12.7
COc1ccc(-c2ccc(OC)c3nc(C)ccc23)nn1,5.8
CCc1c(C(=O)NCCc2nc(-c3cccnc3)n[nH]2)[nH]c2ccccc12,5.5
CCCCN(CCCNc1nc(C(=O)OCC)nc2ccccc12)c1ccccc1,-77.9*
Cc1c(C(=O)NCCCN2CCOCC2)cc(C(C)(C)C)n1-c1ccccc1,-17.8
Cc1ccoc1C(=O)NCc1cnn2ccccc12,21.7
Cc1oc(-c2ccc(C(=O)Nc3ccc(F)cc3)cc2)nc1CN1CCN(c2ccccc2)CC1,-22.5
COc1cc(C(F)(F)F)nc2ccc(C#CCOC(=O)Nc3cccc(Cl)c3)cc12,-108.7*
COC1C(O)C(CO)OC1n1cnc2c(NC3CCCCC3)ncnc21 (configuration not stated),12.2
CC(C)c1cc(C(=O)NCc2cc(-c3ccco3)on2)n(C)n1,3.0
Cc1cccc(-c2ccc([C@@H]3[C@@H](CO)N4C(=O)CN(C(=O)c5ccc6c(c5)OCO6)C[C@H]34)cc2)c1,-43.3
CN1C/C(=C\c2ccccc2Cl)C2=NN(C)C(c3ccccc3Cl)C2C1 (configuration not stated),-29.6
CCc1c(C)[nH]n2c(=O)cc(COc3ccccc3)nc12,-11.5
CN(Cc1nnc(-c2ccccc2)o1)C(=O)c1cn(CCN2CCCCC2)nn1,3.7
COc1ccc(S(=O)(=O)N(C)C[C@@H]2Oc3c(NC(=O)c4nc5ccccc5s4)cccc3C(=O)N([C@H](C)CO)C[C@H]2C)cc1,-3.9
SMILES,Tgondii IFNg
Cn1nc(CNc2ncccn2)c2c1CN(C(=O)c1ccccc1F)CC2,-105.5*
Nc1ncnc2c1ncn2[C@@H]1O[C@H](CO)[C@@H](O)[C@H]1O,14.0
O=C(/C=C/c1ccccc1)/C=C/c1ccccc1,-97.6*
CCCN1C(=O)CCc2cc(NC(=O)c3ccc(C(C)C)cc3)ccc21,-106.0*
O=C(CSc1nccc(-c2cccs2)n1)c1cc(-c2ccc(Cl)c(Cl)c2)no1,52.1
Cn1cc(N2CC3(COCCN(CC4CC4)C3)OCC2=O)cn1 (configuration not stated),1.1
Cc1nc(-c2cc(C(=O)CCN3CCOCC3)c3ccccn23)cn1C,-33.7
COc1cc(C(=O)N2CCc3c([nH]c4ccccc34)C2c2ccc(C)cc2)cc(OC)c1OC (configuration not stated),265.0
CCS(=O)(=O)N1CCc2cc(OC)c(OC)cc2C1c1ccc(OC)c(OC)c1 (configuration not stated),36.4
CC(CNc1nc(-c2nnc(-c3ccccc3)o2)nc2ccccc12)c1ccccc1 (configuration not stated),-115.4*
CCOc1ccc(C2c3[nH]c4ccccc4c3CCN2C(=O)c2ccc(F)cc2)cc1 (configuration not stated),-88.7*
Cc1oc(-c2ccc(OC(C)C)cc2)nc1Cn1nnc(C(=O)Nc2ccc(F)cc2F)c1C,-109.6*
CCCCOc1ccc(-c2cc3c(=O)n(Cc4nc(-c5ccccc5C)oc4C)ccn3n2)cc1,69.5
COc1ccc(-c2cc(N)nc3[nH]ccc23)cn1,-34.3
COc1ccc(-n2c(=O)c(C(=O)NCc3cc(F)cc(F)c3)c(O)c3cccnc32)cc1,-34.0
CS(=O)(=O)c1ccc(CN2CCCC(Cn3ccnc3)C2)cc1 (configuration not stated),1.3
O=C(Nc1cccc2ccccc12)N1CCOCC1,180.6
COc1ccccc1CNc1nc(-c2nnc(-c3ccccc3)o2)nc2ccccc12,-96.0*
CCOC(=O)c1sc(-c2ccccc2)nc1OC(=O)c1ccc(C(F)(F)F)cc1,-11.7
Cc1ccccc1CN1CCC(CNC(=O)CC2=CCNCC2)C1 (configuration not stated),-3.1
O=c1[nH]c(SCc2c(Cl)cccc2Cl)nc2ccnn12,67.7
Cc1nc(-c2ccccc2F)sc1C(=O)Nc1cnn(Cc2cccc(F)c2)c1,-89.2*
FC(F)(F)C(Sc1ccccc1)=C(Sc1ccccc1)Sc1ccccc1,-79.6*
COC(=O)c1cc(C)nc2c1c(=O)n(Cc1nc(-c3ccccc3OC)oc1C)c(=O)n2C,6.9
COc1cc(CCC(=O)N[C@H](C)Cn2c(=O)oc3ccccc32)on1,-2.7
Cc1cnn(Cc2nc(-c3ccc(NC(=O)c4ccccc4)cc3)oc2C)c1,-38.4
